The entries come from a sample that favours hits as a whole.
Cycloheximide cs – Cycloheximide Counterscreen for Small Molecule Inhibitors of Shiga Toxin; 300,000 tested, 12% active; cell reporter, cycloheximide protein synthesis inhibition counterscreen; max response, %; AID 2314, 2010; in the data active = max response mostly above about 13%, no sharp cut-off; inactive = mostly below about 14%; also: read at 38.3 µM for the half of the compounds with a filed dose
TbPYK inhibitor – qHTS of Trypanosoma Brucei Inhibitors; pyruvate kinase (Trypanosoma brucei), Q57TT1; TbPYK enzyme, Kinase-Glo Plus ATP luminescence, 45 min; Potency, µM (top dose mostly 76.8 µM), actives largely listed as inhibitors; 410,000 tested, 0.12% active; also: nearly all actives have a fitted effect of over 50% in size
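Quantitative HTS: titrated library compounds versus trypanosomal pyruvate kinase in TEA buffer (pH 7.2) containing KCl, MgCl2, BSA and Tween-20. Reactions were initiated with ADP, 130 uM final. Kinase-Glo Plus luminescence was read after 45 min at RT.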
Shiga toxin inh – A qHTS for Small Molecule Inhibitors of Shiga Toxin | Vero cells, Shiga toxin protein synthesis inhibition reporter | inhibition, % at 38.7 µM | 290,000 tested, 9.2% active; in the data active = inhibition mostly above about 28%, no sharp cut-off; inactive = mostly below about 43%
RE007 growth inh – qHTS Assay for Inhibitors of the HIV-1 protein Vpr; S. pombe RE007 Vpr strain, BacTiter-Glo ATP luminescence, 24 h; Potency, µM (series often up to 92.2 µM), actives largely listed as inhibitors; 360,000 tested, 0.21% active; active = well fitted falling curve with a large enough effect; inconclusive = small, poorly fitted or top-dose-only effect; inactive = no such curve, though single readings can be large or run the other way; also: nearly all actives have a fitted effect of over 50% in size
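Fission yeast RE007 carrying one integrated HIV-1 vpr copy, seeded at OD 0.01 in PMG+AL medium with 23 nL pinned compound. Grown 24 h at 30 degrees; viability read by BacTiter-Glo luminescence after 5 min.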
Giardia FBPA inh – qHTS Assay for Inhibitors of Fructose-1,6-bisphosphate Aldolase from Giardia Lamblia; AID 2451, 2010; 290,000 tested, 0.71% active; purified Giardia FBPA; Potency, µM (titrated, usually from 59.6 µM), most hits filed as inhibitors; A8B2U2; also: nearly all actives have a fitted effect of over 55% in size
Target sequence (A8B2U2 whole entry, looked up): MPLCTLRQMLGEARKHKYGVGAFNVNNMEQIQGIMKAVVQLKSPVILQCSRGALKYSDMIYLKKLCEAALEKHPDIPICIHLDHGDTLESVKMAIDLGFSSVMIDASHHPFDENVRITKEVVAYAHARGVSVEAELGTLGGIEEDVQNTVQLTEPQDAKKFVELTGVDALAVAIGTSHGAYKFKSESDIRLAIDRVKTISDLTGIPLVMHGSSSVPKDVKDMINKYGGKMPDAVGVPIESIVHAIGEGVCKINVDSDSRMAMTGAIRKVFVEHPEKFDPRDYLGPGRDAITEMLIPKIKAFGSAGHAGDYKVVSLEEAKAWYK
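Giardia FBPA (40 nM reagent) was preincubated 10 min at RT with compound (up to 57.5 uM final), then substrate plus GAPDH/TPI/NAD/arsenate coupling system with diaphorase/resazurin was added; resorufin fluorescence (525/598 nm) was read after 20 min.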
LmPK inh – qHTS Assay for Inhibitors of Leishmania Mexicana Pyruvate Kinase (LmPK). Q27686. AID 1721, 2009. Potency, µM (top dose mostly 57.5 µM), hits mostly inhibitors. 290,000 tested, 0.37% active. purified LmPK, Kinase-Glo ATP luminescence, 1 h
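Purified LmPK (0.1 nM) converted ADP (0.1 mM) to ATP with PEP (0.5 mM) in imidazole buffer pH 7.2 with KCl and MgCl2, 1 h at room temperature. ATP was read by Kinase-Glo luminescence; data normalized to uninhibited and no-enzyme controls.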
Each line names hits and unclear results; the compound was inactive in the other large screens. Unless noted, calls follow the shape of the dose curve; as a rule, active = well fitted curve in the direction sought with a large enough effect; inconclusive = small, poorly fitted or top-dose-only effect, or another doubt; inactive = no such curve, though single readings can be large; an effect the other way counts as inactive or inconclusive.

Cc1ccc(/C=C(\C#N)C(=O)Nc2ccccn2)o1	Cycloheximide cs 28, LmPK inh inconclusive
O=C1c2ccccc2C(=O)N1CSc1nnc(Nc2ccccc2F)s1	Cycloheximide cs 21.9
Cc1cc(C(=O)NCc2ccccc2Cl)c2c(C)nn(-c3ccccc3)c2n1	none (no result: Cycloheximide cs, Shiga toxin inh, RE007 growth inh, Giardia FBPA inh, LmPK inh)
NC(=O)c1nsc(C(=O)N(CC(=O)NC2CCCCC2)Cc2ccc(F)cc2)c1N	Cycloheximide cs 53, Shiga toxin inh 116
O=C(Nc1nnc(CCc2ccccc2)s1)c1ccccc1F	Cycloheximide cs 26
CCCCNC(=O)c1cc([N+](=O)[O-])[nH]n1	none
C/C(CC(=O)N1CCN(C=O)CC1)=N\NC(=O)c1ccc([N+](=O)[O-])cc1	Cycloheximide cs 20, Giardia FBPA inh inconclusive
COc1ccc2ccc3c(c2c1)N=C[C@]1(O3)N(C)c2ccccc2C1(C)C	Giardia FBPA inh 8.9µM
Cc1ccc(OCC(=O)N/N=C/c2cccn2C)cc1	none
COc1cccc(C(=O)Nc2ccc3c(C)cc(=O)oc3c2)c1	Cycloheximide cs 62, Shiga toxin inh 115
Cc1nc2cc(NC(=O)c3cccc(S(C)(=O)=O)c3)ccc2o1	Cycloheximide cs 12.8
O=c1c2[nH]c3ccccc3c2ncn1Cc1ccco1	none
COc1ccc(NC(=O)c2c(NC(=O)COc3ccc(Cl)cc3)sc3c2CCCCC3)cc1	none (no result: Cycloheximide cs, Shiga toxin inh, RE007 growth inh, Giardia FBPA inh, LmPK inh)
O=C1C(=Cc2ccc(F)cc2)Cc2ccccc21	none (no result: Cycloheximide cs, Shiga toxin inh, Giardia FBPA inh, LmPK inh)
COc1ccc(OC)c(N2Cc3cc(C)c(C)cc3C2)c1	Cycloheximide cs 14, Giardia FBPA inh inconclusive
CCCCOc1ccc(CNC(=O)c2cnc3sc(N4CCC(C)CC4)nn3c2=O)cc1	none (no result: Cycloheximide cs, Shiga toxin inh, RE007 growth inh, Giardia FBPA inh, LmPK inh)
N#C/C(=C\c1cccs1)C(=O)NCc1ccccc1	TbPYK inhibitor inconclusive
CCOC(=O)N1CCN(c2ncnc3c2cnn3-c2ccc(Cl)cc2)CC1	Cycloheximide cs 20.1 (no result: TbPYK inhibitor, RE007 growth inh)
COc1ccc(CNc2n[nH]c(-c3ccco3)n2)cc1OC	none (no result: Cycloheximide cs, Shiga toxin inh, RE007 growth inh, Giardia FBPA inh, LmPK inh)
O=C(c1cccc(F)c1)N1CCC[C@@]2(CCN(c3ncccn3)C2)C1	none (no result: Cycloheximide cs, Shiga toxin inh, RE007 growth inh, LmPK inh)
CCSC[C@H](NC(=O)[C@H](C)NC(=O)[C@@H](N)Cc1ccc(O)cc1)C(=O)N[C@@H](CC(=O)O)C(=O)N[C@H](C(=O)N[C@@H](C)C(=O)N[C@H](C(=O)N[C@@H](CSCC)C(=O)N[C@H](C(=O)N[C@H](C(=O)N[C@@H](Cc1cnc[nH]1)C(=O)N[C@@H](CCCNC(=N)N)C(=O)N[C@@H](CC(C)C)C(=O)N[C@@H](C)C(=O)NCC(=O)N[C@@H](CC(C)C)C(=O)N[C@@H](CC(C)C)C(=O)N[C@@H](CO)C(=O)N[C@@H](CCCNC(=N)N)C(=O)N[C@@H](CO)C(=O)NCC(=O)NCC(=O)N[C@H](C(=O)N[C@H](C(=O)N[C@@H](CCCCN)C(=O)N[C@@H](CC(N)=O)C(=O)N[C@@H](CC(N)=O)C(=O)N[C@@H](Cc1ccccc1)C(=O)N[C@H](C(=O)N1CCC[C@H]1C(=O)N[C@H](C(=O)N[C@@H](CC(N)=O)C(=O)N[C@H](C(=O)NCC(=O)N[C@@H](CO)C(=O)N[C@@H](CCCCN)C(=O)N[C@@H](C)C(=O)N[C@@H](Cc1ccccc1)C(N)=O)C(C)C)[C@@H](C)O)C(C)C)C(C)C)C(C)C)[C@@H](C)O)C(C)C)[C@@H](C)O)[C@@H](C)O	none (no result: TbPYK inhibitor, RE007 growth inh, LmPK inh)
CCCCOc1ccc(C(=O)N2CCC(C)CC2)cc1	none
O=S(=O)(c1cccs1)N1CN(Cc2ccc(Cl)cc2)c2nc3ccccc3nc21	Cycloheximide cs 15
COc1cc(-c2n[nH]c(=S)n2-c2ccc(C)cc2)cc(OC)c1OC	Cycloheximide cs 17, TbPYK inhibitor 8.9µM
O=C(c1ccc(C#CC2(O)CCCCC2)cc1)N1CCN(C(c2ccccc2)c2ccccc2)CC1	Cycloheximide cs 21
O=C(Nc1ccccc1C(=O)OCc1cc(=O)n2c3c(sc2n1)CCCC3)c1ccc(F)cc1	none (no result: Cycloheximide cs, Shiga toxin inh, RE007 growth inh, Giardia FBPA inh, LmPK inh)
CCc1ccc(NC(=S)NCc2ccccc2)cc1	Cycloheximide cs 34, Shiga toxin inh 142
Cc1ccc(C)c(C(=O)COc2ccc(C)nc2[N+](=O)[O-])c1	none
NC(=O)c1ccc(N=Nc2c(O)c3ccccc3[nH]c2=O)cc1	none (no result: TbPYK inhibitor, RE007 growth inh)
O=[N+]([O-])c1ccccc1N=Nc1ccc(O)cc1	none (no result: Cycloheximide cs, Shiga toxin inh, Giardia FBPA inh, LmPK inh)
CCCC(=O)Oc1ccc(-c2nccc(C(OC)OC)n2)cc1	Shiga toxin inh 52
CCn1c(-c2cc(-c3ccc(C)c(C)c3)nc3ccccc23)n[nH]c1=S	Cycloheximide cs 26, Shiga toxin inh 81 (no result: TbPYK inhibitor, RE007 growth inh)
Cc1ccc(/C=C2/SC(=S)N(C3CCCCC3)C2=O)o1	none
Oc1c(C=Nc2ccccc2Cl)[nH]c2ccccc12	Cycloheximide cs 47, Shiga toxin inh 77
CCc1c(C)nc2[nH]nc(-c3ccccc3C)n2c1=O	none

Source: PubChem BioAssay (National Center for Advancing Translational Sciences (NCATS))
